# Screens from PubChem.
# HP1b chromo inh: blocks HP1-beta chromodomain binding to methylated histone tails. Potency, µM (highest dose often 114 µM), actives largely listed as inhibitors. AID 540317. AlphaScreen HP1-beta / biotin-H3K9me3 peptide binding. 0.56% of 390,000 active. P83916; note: nearly all actives have a fitted effect of over 70% in size
#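 AlphaScreen: HP1-beta (50 nM) preformed 30 min with biotin-H3(1-18)K9me3 peptide (50 nM) in PBS pH 7.4, 0.01% Tween-20. Compound added for 30 min at RT, then streptavidin donor/nickel chelate acceptor beads (10 ug/mL) for 30 min.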
# BAZ2B block: blocks human BAZ2B; Potency, µM (titrated, usually from 114 µM), hits mostly inhibitors; Q9UIF8; AlphaScreen BAZ2B-H3K14Ac peptide displacement; AID 504333; 4.4% of 360,000 active; note: nearly all actives have a fitted effect of over 60% in size
#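 BAZ2B (50 nM) with biotin-H3(5-23)K14Ac peptide (50 nM) in PBS pH 7.4, 0.01% Tween-20, preformed 30 min, then compound 30 min at room temperature; top concentration 110uM. AlphaScreen streptavidin donor/nickel chelate acceptor beads (10 ug/mL final), 20 min dark, signal read.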
# G9a block: G9a (human) methyltransferase inhibition | Q96KQ7 | G9a H3K9 monomethylation, AlphaScreen, 2 h | Potency, µM (highest dose often 102 µM), most hits filed as inhibitors | 8.8% of 350,000 active; note: nearly all actives have a fitted effect of over 75% in size
#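 Readings reflect AlphaScreen signal from monomethyl-H3K9 antibody detection. HMT at 20 nM; substrate b-H3K9 500 nM; cofactor SAM 20 uM; 2 h RT reaction; compounds tested as titrations in qHTS with 15 min preincubation.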
# L3MBTL1 block: blocks human L3MBTL1 | Q9Y468 | AlphaScreen L3MBTL1–H3K9me1 peptide binding | Potency, µM (top dose mostly 57.1 µM), most hits filed as inhibitors | 0.66% of 230,000 active | AID 485360; note: nearly all actives have a fitted effect of over 60% in size
#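 Read-out is AlphaScreen signal from streptavidin donor and nickel chelate acceptor beads (10 ug/mL final each) bridging L3MBTL1 (50 nM) and biotinylated K9-monomethylated H3(1-15) peptide (75 nM), after 30 min compound exposure at room temperature.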
# JMJD2A Tudor: JMJD2A Tudor domain (human) inhibition. O75164. AlphaScreen JMJD2A-Tudor / H3K4me3 peptide binding. Potency, µM (top dose mostly 114 µM), hits mostly inhibitors. 4.4% of 390,000 active; note: nearly all actives have a fitted effect of over 50% in size
# A number is an active result; n = inactive; u = inconclusive; x = not tested or not shown; [ ] = dose if it differs, or a comment. In the library only some 11% were active in any assay of this set; here they are far more common. Calls come from the whole dose curve; as a rule, active = well fitted inhibition curve with a large enough effect; inconclusive = small, poorly fitted or top-dose-only effect; inactive = no such curve, though single readings can be large or run the other way.
SMILES,HP1b chromo inh,BAZ2B block,G9a block,L3MBTL1 block,JMJD2A Tudor
Cc1ccc(Cl)cc1N1CCN(C(=O)Cn2cnc3sc(C)c(S(=O)(=O)N4CCC(C)CC4)c3c2=O)CC1,n,n,n,x,n
Cc1ccc(Oc2c(C(F)(F)F)oc3c(CN4CCCCC4C)c(O)ccc3c2=O)cc1 (centres undefined),n,n,n,x,n
O=C(Nc1cccc([N+](=O)[O-])c1)c1ccc2nc(N3C(=O)CCC3=O)sc2c1,n,u,11.2µM,n,n
O=C(CNC(=O)c1ccc(-c2ccccc2)cc1)OC(C(=O)Nc1cc(C(F)(F)F)ccc1Cl)c1ccccc1 (centres undefined),x,x,x,x,n
O=C(N/N=C\c1cccc(Cl)c1)c1ccc(Cn2cccn2)o1,n,n,n,n,n
CC(=O)Oc1ccc(C(=O)[C@H]2[C@H]3C(=O)N(c4ccccc4)C(=O)[C@H]3[C@@H]3C=CC=NN32)cc1,n,n,4.5µM,n,n
O=C(COC(=O)C1CCN(S(=O)(=O)c2cc([N+](=O)[O-])ccc2Cl)CC1)Nc1ncc(Cl)cc1Cl,u,32µM,n[0.501 µM],n,25µM
CCN(C(=O)c1cccn(Cc2cccc(Cl)c2)c1=O)c1ccccc1,n,n,n,x,n
O=C(Nc1cccnc1)C12CC3CC(CC(C3)C1)C2,n,n,n,n,n
O=C(OCc1ccccc1)c1ccc(NCc2cc(O)ccc2O)cc1,u,x,x,x,25µM
CC(C)CC(=O)/C(=C/c1ccc(N(C)C)cc1)n1cncn1,n,n,n[2.33 µM],x,n
CCCCn1c(=O)n(-c2cc(OC)ccc2OC)c(=O)c2c3c(sc21)CN(C(C)=O)CC3,n,n,n,x,n
COC(=O)Cc1[nH]n(-c2nc3ccccc3s2)c(=O)c1C(C)=Nc1ccc(C)cc1,n,39.8µM,14.1µM,n,35.5µM
O=C(Cc1ccc([N+](=O)[O-])cc1)N1CCN(c2ccc([N+](=O)[O-])cc2)CC1,n,n,u,n,n
Cc1noc(C)c1S(=O)(=O)NCCc1csc2nc(-c3ccc(F)cc3)nn12,n,n,n,x,u
CCCN(CC(=O)Nc1ccccc1C)C(=O)CCl,n,n,n,n,n
Cc1ccc(C(Nc2ccccn2)c2ccc3cccnc3c2O)cc1 (centres undefined),n,28µM,7.9µM,x,20µM
O=C(Oc1ccc(C(=S)N2CCOCC2)cc1)c1ccc([N+](=O)[O-])cc1,n,n,n[0.501 µM],n[2.29 µM],n
Cc1nnc(NC2=NCCC2)s1,n,n,28.2µM,n,79.4µM
O=C(NC(=S)N1CCN(C2CCCCC2)CC1)c1ccccc1,n,n,50µM,n,n
Cc1ccc(C2=NN(C(=O)CSc3nc4ncc(Cl)cc4[nH]3)C(c3ccco3)C2)cc1 (centres undefined),n,x,22.4µM,u,n
Cc1ccccc1NC1=C/C(=N\S(=O)(=O)c2cccs2)c2ccccc2C1=O,u,10µM,3.2µM,x,6.3µM
C/C(=N/NC(=O)c1ccc(C(C)(C)C)cc1)c1ccccn1,n,x,x,x,44.7µM
COc1ccc(Cc2nnc(SCC(=O)N3CCCCC3)o2)cc1,n,n,71µM,n,n
CCn1cc(C(=O)NCCc2ccc(Cl)cc2)c(=O)c2cc(S(=O)(=O)N3CCOCC3)ccc21,n,x,n,x,n
SMILES,HP1b chromo inh,BAZ2B block,G9a block,L3MBTL1 block,JMJD2A Tudor
c1cc2c3c(cccc3c1)NC(c1ccc3c(c1)OCO3)N2,u,40µM,35µM,x,40µM
Cc1ccc(OCCn2c(=S)[nH]c3c(N)ncnc32)cc1,u,n,3.5µM,n,5µM
O=C(Cc1ccc([N+](=O)[O-])cc1)Nc1ccc(Cl)cc1,n,n,39.8µM,n,n
Cc1ccc(C(=O)NCC(=O)OC(C)C(=O)Nc2ccc(N3CCOCC3)cc2)s1 (centres undefined),n,n,n,n,n
CCOC(=O)CCCCC(=O)c1[nH]c(=O)[nH]c1Cn1cnc2ccccc21,n,35.5µM,u,n,u
C=CCn1c(SCC(=O)c2cccs2)nnc1-c1cccc(OC)c1,n,n,u,x,89.1µM
CCOc1ccccc1NC(=O)C1CCN(S(=O)(=O)c2ccc3c(c2)CCCN3C(C)=O)CC1,n,n,n,x,n
CC(/C=N/n1c(-c2ccc(C)cc2)n[nH]c1=S)=C\c1ccco1,u,n,1.3µM,n,u
COc1ccc(-n2cnc3cc(C(=O)NCCC4=CCCCC4)ccc32)cc1,n,n,n,x,n
Nc1nn(-c2ccccc2)nc1C(=O)OCc1ccccc1Br,n,n,n,x,n
CN(C)c1ccc(CNS(=O)(=O)c2ccc3[nH]c4c(c3c2)CCCCC4)cc1,n,n,u,x,n
COc1ccccc1C1NC(c2ccc3c(c2)OCO3)=CC(c2ccccc2O)N1 (centres undefined),n,x,x,x,n
CCOc1ccc(OC(=O)c2cn(-c3ccc(C)cc3)c(=O)c3ccccc23)cc1,n,n,n,x,50µM
O=C(Nc1cccnc1)C1(F)C(F)(F)C(F)(F)C(F)(F)C(F)(F)C1(F)F,n,n,50µM,n,79µM
O=C1c2oc3ccccc3c(=O)c2C(c2ccc(O)cc2)N1Cc1ccc2c(c1)OCO2 (centres undefined),n,n,n,x,n
CCCCNc1c([N+](=O)[O-])cc(C)cc1[N+](=O)[O-],16µM,32µM,40µM,u,18µM
Cc1cc(OCC(=O)Nc2cc(-c3nc4ncccc4o3)ccc2C)ccc1Cl,n,n,n,x,n
Cc1ccc(C(=O)NCCc2n[nH]c(=S)n2C)cc1,n,n,u,n,u
Cc1ccc(NC(=O)c2c(NC(=O)c3ccccc3Cl)sc3c2CCC3)cc1,n,n,n,x,n
CCOC(=O)c1cc(-c2ccccc2)n(CC(=O)Nc2ccc(OC)cc2OC)c1C,n,n,n,x,22µM
N#CC1=C(S)N(c2ccc(F)cc2)C2(CCCCC2)NC1=O,n,u,35.5µM,n[11.4 µM],n
COc1cc(/C=C/C(=O)c2ccccc2O)cc(OC)c1OC,n,56.2µM,44.7µM,n,50.1µM
COc1ccc(N(C)C(=O)CCn2cnc3onc(-c4ccc(F)cc4)c3c2=O)c(OC)c1,n,n,n,x,n
CCOC(=O)c1c(S(=O)(=O)N2CCC(C(=O)Nc3ncccc3C)CC2)c(C)n(C)c1C,n,n,n,x,n
CCOc1ccc(-n2c(SCc3ccc([N+](=O)[O-])cc3)nnc2-c2ccc(OC)cc2)cc1,u,u,8.9µM,n,u
SMILES,HP1b chromo inh,BAZ2B block,G9a block,L3MBTL1 block,JMJD2A Tudor
N#Cc1ccc(-c2cccs2)nc1SCc1ccc(Cl)cc1Cl,n,n,n,x,n
Cc1cccc(C)c1NC(=O)Nc1cccs1,n,n,50µM,x,n
Fc1ccc(-c2n[nH]c(=S)n2Cc2ccccc2)cc1,n,n,u,x,18µM
O=C(C1CCN(Cc2ccccc2O)CC1)N1CCN(Cc2ccc3c(c2)OCO3)CC1,u,u,6.31µM,x,2.82µM
COc1ccc(C2CC(=O)C(CS(=O)(=O)c3ccccc3)C(=O)C2)cc1 (centres undefined),n,n,n,x,n[11.4 µM]
Cc1c(C2=CCN(S(=O)(=O)c3ccc(Br)cc3)CC2)c2ccccc2n1C,n,u,40µM,n,n
